We go through 28 compounds from PubChem BioAssay.

Chain of E3 ubiquitin-protein ligase XIAP (Homo sapiens) (P98170 whole entry, looked up): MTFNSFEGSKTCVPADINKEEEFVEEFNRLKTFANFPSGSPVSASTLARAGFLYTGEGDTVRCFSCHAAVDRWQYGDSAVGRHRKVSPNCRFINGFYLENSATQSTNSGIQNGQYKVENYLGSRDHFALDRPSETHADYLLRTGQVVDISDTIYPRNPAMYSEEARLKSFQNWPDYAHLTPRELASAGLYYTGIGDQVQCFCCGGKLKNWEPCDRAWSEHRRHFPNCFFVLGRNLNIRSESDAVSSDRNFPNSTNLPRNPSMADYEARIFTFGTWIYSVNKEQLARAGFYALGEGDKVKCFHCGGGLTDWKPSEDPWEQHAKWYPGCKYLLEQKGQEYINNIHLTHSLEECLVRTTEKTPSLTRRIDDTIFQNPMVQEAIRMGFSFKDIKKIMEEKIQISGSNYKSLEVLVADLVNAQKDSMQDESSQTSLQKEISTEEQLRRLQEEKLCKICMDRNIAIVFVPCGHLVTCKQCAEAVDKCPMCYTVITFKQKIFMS

This experiment has as its target E3 ubiquitin-protein ligase XIAP (Homo sapiens) (UniProt P98170). In words: small molecules binding XIAP protein – biophysical, small-molecule microarray, fluorescence 635 nm, primary screen (AID 1181).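 Note: score merges 667 nm emission and signal to noise over triplicate slides.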 The conditions noted are these: higher = more signal.
Compound `CCOC(=O)C[C@H]1[C@H](OC(=O)Cc2ccc3c(c2)OCO3)[C@@H](NC(=O)CC(C)C)c2cc(OCCCO)ccc2N1C(=O)Cc1ccc(OC)cc1` came in with a composite z-score of -0.0622. With `CCOC(=O)C1=C[C@@H](c2ccccc2)N(S(=O)(=O)c2ccc(C)cc2)[C@H]1c1ccccc1Cl` the figure was -0.136; with `C[N+](C)(C)CCCC[C@@H]1NC(=O)[C@H]2C[C@@H](C(=O)NCCCCCCN)[C@@H](c3ccc(O)cc3)N2C1=O`, -0.0286; with `C=C(COC)C(=O)CC[C@@H](OC(=O)c1cccnc1)c1ccc(OCCO)cc1`, -0.184. Next, `COC(=O)[C@@]1(Cc2ccc(OC)cc2)[C@H]2c3cc(C(=O)N4CCCC4)n(Cc4c(-c5ccccc5)noc4C)c3C[C@H]2CN1C(=O)c1ccccc1`: -0.0048; `COCCCNC(=O)[C@]1(CCS(=O)(=O)c2ccccc2)N=C(c2ccc(OCCCO)cc2)O[C@@H]1c1ccccc1CN=[N+]=[N-]`: 0.481. On to `COC(=O)[C@@]1(Cc2ccc(F)cc2)[C@H]2c3cc(C(=O)N(C)C)n(CCc4ccc(O)c(OC)c4)c3C[C@H]2CN1C(=O)c1ccccc1`, for which the composite z-score is -0.196. On to `COC(=O)[C@@]1(Cc2ccccc2)[C@H]2c3cc(C(=O)N(C)C)n(CCN4CNCC4=O)c3C[C@H]2CN1C(=O)c1ccccc1`, for which the composite z-score was determined as 0.404. With `O=C1O[C@H](c2ccccc2)[C@H](c2ccccc2)N2[C@H]1[C@@H](C(=O)Nc1nc3ccccc3s1)[C@]1(C(=O)Nc3ccc(C#CCCO)cc31)[C@H]2c1ccc(O)cc1`, the composite z-score amounted to 1.01.

`COC(=O)c1cn(C[C@@H](Cc2ccccc2)NC(=O)N[C@H](CO)CCc2oc(C(C)=O)c(C(=O)OC)c2C(=O)OC)nn1`: the composite z-score is -0.02. Next, `COCCOC(=O)N1C(=O)[C@@]2(c3cc(C#CC4=CCCCC4)ccc31)[C@H](C(=O)N1CCCCCCC1)[C@H]1C(=O)O[C@H](c3ccccc3)[C@H](c3ccccc3)N1[C@@H]2c1ccc(O)cc1`: -0.0025; `CCOC(=O)C[C@H]1[C@H](OC(=O)c2ccccc2-c2ccccc2)[C@@H](NC(=O)C2CCCCC2)c2cc(OCCCO)ccc2N1C(=O)Cc1ccc(OC)cc1`: -0.159.

In turn, `COc1ccc(-c2cc3c(c(CCc4ccccc4)n2)[Si](C(C)C)(C(C)C)OC3)cn1` had a composite z-score of 0.136. Compound `COC(=O)[C@@]1(Cc2ccccc2)[C@H]2c3cc(C(=O)N(C)C)n(CCc4ccc(O)c(OC)c4)c3C[C@H]2CN1C(=O)c1ccccc1` came in with a composite z-score of -0.0373. With `COC(=O)Cn1c(C(=O)N(C)C)cc2c1C[C@H]1CN(C(=O)c3ccccc3)[C@@](Cc3ccc(F)cc3)(C(=O)OC)[C@@H]21`, the composite z-score is -0.13. Compound `C=CCNC(=O)[C@H]1[C@@H]2C(=O)O[C@@H](c3ccccc3)[C@@H](c3ccccc3)N2[C@@H](c2ccc(O)cc2)[C@]12C(=O)N(C(=O)OCCOC)c1ccccc12` showed a composite z-score of -0.02. `CC(C)N1C(=O)c2ccccc2[C@@H](C(=O)NC2CC2)[C@@H]1c1ccc(CO)cc1`: the composite z-score amounted to 0.163.

As to `O=C1N(Cc2ccccc2)Cc2ccccc2[C@@H]2OC(c3ccc(OCCCO)cc3)=N[C@]12CCS(=O)(=O)c1ccccc1`, the composite z-score is -0.144. Turning to `CC(C)C(=C=CC[C@H](O)c1ccc(OCCO)cc1)C[C@H](O)c1ccccn1`, the composite z-score was 0.244. With `COC(=O)c1nc2oc1CC[C@@H](CO)NC(=O)N(C)Cc1cnnn1C[C@H](Cc1ccccc1)NC2=O`, the composite z-score is -0.148.

In the case of `CCOC(=O)C[C@H]1[C@H](OC(=O)Cc2ccc3c(c2)OCO3)[C@@H](NC(=O)Cc2ccc(OC)cc2)c2cc(OCCCO)ccc2N1C(=O)c1ccc2ccccc2n1`, the composite z-score turned out to be 0.0526. In turn, `CCCCCCCCCCC(O)C1C=CC2C(=O)N(C)C(=O)C2N1NC(=O)OC(C)(C)C` (stereo not drawn) gave a composite z-score of 0.109. Next, `O=C1NC(=O)C2C1C=CC(C(O)c1c(F)cccc1Cl)N2Nc1ccc(Cl)cc1Cl` (stereo not drawn): 0.482; `O=C1O[C@H](c2ccccc2)[C@H](c2ccccc2)N2[C@H]1[C@@H](C(=O)Nc1nc3ccccc3s1)[C@]1(C(=O)Nc3ccc(C#CC4(O)CCCCCC4)cc31)[C@H]2c1ccccc1OCCO`: 0.25; `CC(C)[Si](C#C[Si](C(C)C)(C(C)C)C(C)C)(O[C@H](C)c1cn([C@H](CO)Cc2ccccc2)nn1)C(C)C`: 0.0484. `COCCCNC(=O)[C@@]1(Sc2ccc(C)cc2)CC(=O)N(C2CCCCC2)[C@@H]1c1ccc(CO)cc1`: the composite z-score is -0.191. As to `O=C1C2C=CC(C(O)c3ccccc3)N(Nc3ccccc3F)C2C(=O)N1c1ccccc1` (stereo not drawn), the composite z-score came out at 0.258.

For the compound `CCC[C@@H]1C[C@@]1(CCC)[C@@H](NC(=O)OCc1ccccc1)c1ccc(-c2ccccc2)cc1`, the composite z-score was -0.0669.
